From PubChem BioAssay

Assay: reversal of MRP1-mediated doxorubicin resistance, pilot screen, H69AR cells, doxorubicin co-treatment (AID 601)
Details: H69AR cells + 2 uM doxorubicin, CellTiter-Glo, 72 h; measured here: viability with 2 uM doxorubicin; at 10 µM; stronger effect = lower value

Structure (SMILES)	viability [%]
C[C@H](NC(=O)NCc1cccs1)C(=O)O	93.5
O=C(CCS(=O)(=O)c1cc(Br)cc2c1N(C(=O)C1CC1)CC2)NCC1CCCO1 (stereo unspecified)	85.4
CCC1CCCCN1C(=O)Cn1c(C(=O)OC)cc2sc(Cl)cc21 (stereo unspecified)	88.4
CC(=O)c1cnc2cc(-c3ccccc3)nn2c1C	83.1
CCOC(=O)C1CCN(S(=O)(=O)c2cc(Cl)c(C)cc2OC)CC1	94.6
CCCN1CCN(C(=O)Cn2c(=O)oc3cc(S(=O)(=O)NCc4ccccc4)ccc32)CC1	87.5
COc1ccc(S(=O)(=O)N2CCC(C(=O)c3ccc4c(c3)OCCO4)CC2)cc1	84
CCCC(=O)Nc1nnc(CC(=O)OCC)s1	89
c1ccc(OCCCn2nnc(-c3cccnc3)n2)cc1	97.3
CC(=O)N1C(=O)N(C)C2C1N(C(C)=O)C(=O)N2C (stereo unspecified)	95.1
COc1cccc(NC(=O)N2CCCC2C(=O)NC(C)C)c1 (stereo unspecified)	87.8
c1ccc2ncc(-n3cnnn3)cc2c1	87.9
CC(=O)Nc1ccc(OC(=O)c2cccnc2)cc1	84.9
O=C(CN1C(=O)c2cccc3cccc1c23)N1CCN(c2ccccc2)CC1	89.5
CSc1ccccc1NC(=O)c1c(Br)cnn1C	94.2
O=C(c1ccccc1Oc1nnnn1-c1ccccc1)N1CCOCC1	71.9
O=C(CSc1nnc(COc2ccc(Cl)cc2)o1)N1CCN(c2ccccc2)CC1	92.4
CCOC(=O)c1ccccc1NC(=O)Cn1cnc2c(cnn2-c2ccc(OC)cc2)c1=O	99.7
COC(=O)c1c(C)oc2ccc(NS(=O)(=O)c3cccs3)cc12	101
COc1cc2[nH]c(=O)n(CCC(=O)N3CCc4ccccc4C3)c(=O)c2cc1OC	95
CCOC(=O)c1c(NC(=O)CSc2nnc(-c3cccnc3)o2)sc(C)c1C	85.1
CC1CCN(C(=O)CSc2nnc(-c3ccc(S(=O)(=O)N4CCOCC4)cc3)n2C)CC1	93.1

Same assay, conditions: H69AR cells, CellTiter-Glo, 72 h; compound alone cytotoxicity; at 10 µM

Structure (SMILES)	viability [%]
O=C(CS(=O)(=O)c1cn(Cc2ccc(Cl)cc2)c2ccccc12)N1CCCC1	79.3
O=c1c2cc(N3CCOCC3)ccc2[nH]c(=S)n1CCCN1CCCC1	100
CCOC(=O)c1[nH]c(C)c(C(=O)Nc2ccc(C)c(Cl)c2)c1C	28.6
CSc1nnc(-c2nnc(SC)n2-c2ccccc2)n1-c1ccccc1	98.3
COc1ccc(C(=O)NCc2ccccc2OC)cc1	105
CCOC(=O)c1[nH]c(C)c(C(=O)N2CCN(C(=O)c3ccco3)CC2)c1C	97.8
O=C(O)c1oc2ccccc2c1-n1cccc1	96.8
Cc1nn(-c2ccc(F)cc2)c(C)c1NS(=O)(=O)c1ccc(Cl)cc1	77
O=C(CSc1nnc(-c2ccccc2)c(-c2ccccc2)n1)N1CCOCC1	85.3
O=C(NCCCNC(=O)c1ccccn1)c1ccccn1	91.5
Cn1c(=O)c2[nH]c(NCC3CCCO3)nc2n(-c2ccccc2)c1=O (stereo unspecified)	102
CCOC(=O)c1c(C)[nH]c(C=Nc2ccccc2)c1O	101
COc1ccc(-n2c(SCc3ccc(C#N)cc3)nnc2-c2ccccn2)cc1	96.3
O=C(O)c1ccc2c(c1)N(Cc1ccccc1F)C(=O)c1ccccc1S2=O (stereo unspecified)	103
Cc1onc(-c2ccccc2Cl)c1C(=O)Nc1cccc(-c2cn3cccnc3n2)c1	85.6
COc1cc(OC)cc(C(=O)NCCN2CCOCC2)c1	94.1
Cn1c(=O)[nH]c(=O)c2c1nc(N1CCNCC1)n2CCOc1ccccc1	82
COc1ccc(CC(NC(C)=O)C(=O)NC2CCN(c3nc(C)cc(C)c3C#N)CC2)c(OC)c1 (stereo unspecified)	104
C[C@H](NC(=O)NCc1cccs1)C(=O)O	93.6
O=C(CCS(=O)(=O)c1cc(Br)cc2c1N(C(=O)C1CC1)CC2)NCC1CCCO1 (stereo unspecified)	81.8
CCC1CCCCN1C(=O)Cn1c(C(=O)OC)cc2sc(Cl)cc21 (stereo unspecified)	71.4
CC(=O)c1cnc2cc(-c3ccccc3)nn2c1C	103
CCOC(=O)C1CCN(S(=O)(=O)c2cc(Cl)c(C)cc2OC)CC1	85.2
CCCN1CCN(C(=O)Cn2c(=O)oc3cc(S(=O)(=O)NCc4ccccc4)ccc32)CC1	95.3
COc1ccc(S(=O)(=O)N2CCC(C(=O)c3ccc4c(c3)OCCO4)CC2)cc1	91.5
CCCC(=O)Nc1nnc(CC(=O)OCC)s1	88.1
c1ccc(OCCCn2nnc(-c3cccnc3)n2)cc1	108
CC(=O)N1C(=O)N(C)C2C1N(C(C)=O)C(=O)N2C (stereo unspecified)	93.5
COc1cccc(NC(=O)N2CCCC2C(=O)NC(C)C)c1 (stereo unspecified)	99.1
